16 compounds from article PMC5540273 (PLoS ONE, 2017) can be followed below.

Some test systems named below: BMPR1A; BMPR1B; BMPR2; BMX; BRAF; BRSK1; BRSK2; BTK; BUB1.
Conditions in all cases: concentration: 1 μM, replicates: in singlicate; n = 1
The next experiment relates to T1, BRK.
T1 construct: gene PTK6
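Note: KINOMEscan kinase panel screen.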

`O=C(Nc1ccc2c(c1)OCO2)NC1CCN(c2ccnc(Nc3ccc(F)cc3)n2)C1` (stereo not shown) [GSK1379724]: the “%Inh” value worked out at 0% in the experiment on BMPR1A; 0% with BMPR1B; 18% with BMPR2; 5% with BMX; 1% in the experiment on BRAF; 16% in the experiment on BRK. In addition, the “%Inh” value in the experiment with BRSK1 stood at 0%; with BRSK2 it was 0%; in the experiment with BTK it was 0%; with BUB1, 24%.

On to `Cn1ccc2ncnc(Oc3ccc(Nc4nc5ccccc5[nH]4)cc3)c21`, for which the “%Inh” value in the experiment on BMPR1A, in the experiment with BMPR1B, in the experiment on BMPR2, with BMX, in the experiment on BRAF and with BRK was 0% in each case. Further, the “%Inh” value in the experiment with BRSK1 is 0%; in the experiment on BRSK2, 2%; in the experiment on BTK, 0%; in the experiment with BUB1, 0%.

Take `COc1ccc(Nc2nccc(NCCNC(=O)Nc3ccccc3F)n2)cc1` [GSK1379901]: the “%Inh” value was determined as 0% in the experiment on BMPR1A; 0% in the experiment with BMPR1B; 6% with BMPR2; 2% in the experiment with BMX; 0% in the experiment on BRAF; 36% in the experiment with BRK. Further, the “%Inh” value with BRSK1 was found to be 16%; with BRSK2, 0%; in the experiment with BTK, 0%; with BUB1, 53%.

For the compound `Cl.O=C(Nc1cccc(-c2nn3ncccc3c2-c2ccnc(Nc3cccnc3)n2)c1)c1c(F)cccc1F` [GSK312879], the “%Inh” value with BMPR1A was found to be 0%; in the experiment on BMPR1B it was 0%; in the experiment with BMPR2, 0%; with BMX, 24%; in the experiment with BRAF, 91.6%; with BRK it was 21%. Besides, the “%Inh” value is given as 8% in the experiment on BRSK1, 0% in the experiment with BRSK2, 0% with BTK and 7% in the experiment on BUB1.

Consider `Cc1cccc(-c2cc(Nc3ccncc3)c3ccccc3n2)n1` [GSK223675], for which the “%Inh” value in the experiment with BMPR1A is reported as 0%; in the experiment with BMPR1B, 0%; with BMPR2, 0%; in the experiment on BMX, 1%; with BRAF, 0%; in the experiment on BRK, 0%. Further, the “%Inh” value in the experiment on BRSK1, in the experiment on BRSK2, in the experiment with BTK and in the experiment with BUB1 was 0% in each case.

Consider `Nc1ncnc2[nH]c(-c3ccccc3)nc12` [AH5015], for which the “%Inh” value in the experiment on BMPR1A is 0%; in the experiment on BMPR1B, 0%; in the experiment with BMPR2, 0%; in the experiment with BMX, 20%; in the experiment with BRAF it was 6%; with BRK, 16%. The “%Inh” value in the experiment with BRSK1 turned out to be 1%; in the experiment with BRSK2, 0%; with BTK it was 1%; in the experiment on BUB1, 38%.

As to `CN(C)CCN(C)C(=O)c1cc(-c2ccncc2)c(-c2ccc(Cl)c(O)c2)o1.Cl.Cl` [SB-710397], the “%Inh” value is given as 0% with BMPR1A; 0% in the experiment on BMPR1B; 31% in the experiment on BMPR2; 0% with BMX; 94.5% in the experiment with BRAF; 29% in the experiment on BRK. The “%Inh” value in the experiment with BRSK1 was 2%; in the experiment on BRSK2, 0%; with BTK, 10%; in the experiment on BUB1, 95.2%.

As to `COc1cc2ncnc(Nc3ccc4nc(-c5ccccc5)[nH]c4c3)c2cc1OC.Cl` [GW282450], the “%Inh” value is reported as 0% in the experiment on BMPR1A; 0% in the experiment with BMPR1B; 0% in the experiment on BMPR2; 10% in the experiment with BMX; 0% in the experiment with BRAF; 0% with BRK. For the same compound, the “%Inh” value amounted to 0% with BRSK1, 0% in the experiment with BRSK2, 0% in the experiment on BTK and 6% in the experiment on BUB1.

Turning to `Cc1csc(-c2nc(Nc3ccncc3)c3ccccc3n2)n1` [GW869640], the “%Inh” value is on record as 6% in the experiment on BMPR1A; 42% in the experiment with BMPR1B; 36% in the experiment with BMPR2; 14% with BMX; 10% in the experiment with BRAF; 8% in the experiment with BRK. The “%Inh” value in the experiment with BRSK1 is given as 0%; in the experiment with BRSK2 it was 15%; in the experiment with BTK, 0%; with BUB1 it was 72%.

Take `COC(=O)c1c(-c2ccccc2)c2cc(C(=O)O)ccc2c(=O)n1Cc1ccccc1`: the “%Inh” value in the experiment with BMPR1A is 0%; in the experiment with BMPR1B, 3%; with BMPR2 it was 0%; in the experiment on BMX it was 17%; in the experiment with BRAF, 90%; in the experiment with BRK, 0%. Besides, the “%Inh” value in the experiment with BRSK1, in the experiment on BRSK2, with BTK and in the experiment with BUB1 was 0% in each case.

With `Cn1cncc1-c1ccc2ncnc(Nc3ccc(OCc4ccccc4)cc3)c2c1` [GW320571], the “%Inh” value in the experiment with BMPR1A was 17%; in the experiment with BMPR1B it was 0%; with BMPR2 it was 0%; in the experiment with BMX it was 28%; in the experiment with BRAF it was 3%; in the experiment on BRK, 15%. Also, the “%Inh” value is 0% in the experiment on BRSK1, 0% in the experiment on BRSK2, 0% with BTK and 26% in the experiment with BUB1.

On to `Fc1cc(Cl)ccc1Nc1ccnc2cc(-c3ccc(CN4CCCCC4)o3)ccc12` [GW560116], for which the “%Inh” value with BMPR1A turned out to be 0%; in the experiment with BMPR1B, 0%; in the experiment on BMPR2, 0%; in the experiment on BMX, 0%; with BRAF, 0%; with BRK it was 14%. Further, the “%Inh” value with BRSK1 is on record as 2%; in the experiment with BRSK2, 0%; in the experiment on BTK, 0%; with BUB1, 26%.

As for `Fc1cc(Cl)ccc1Nc1ccnc2cc(I)ccc12` [GW551191], the “%Inh” value in the experiment on BMPR1A came to 0%; with BMPR1B it was 0%; with BMPR2, 8%; with BMX, 0%; in the experiment on BRAF, 12%; in the experiment on BRK, 19%. In addition, the “%Inh” value with BRSK1 is given as 2%; in the experiment with BRSK2, 0%; in the experiment with BTK, 0%; with BUB1 it was 54%.

Turning to `COc1ccccc1-c1ccc2c(NC(=O)C3CC3)n[nH]c2n1` [SB-711239], the “%Inh” value in the experiment on BMPR1A was 0%; in the experiment with BMPR1B, 0%; in the experiment with BMPR2, 10%; with BMX it was 16%; with BRAF it was 5%; with BRK, 2%. Also, the “%Inh” value in the experiment on BRSK1 turned out to be 0%; in the experiment on BRSK2, 2%; with BTK, 32%; in the experiment on BUB1, 11%.

On to `Cc1cccc(-c2nc(Nc3cccc(C(N)=O)c3)c3ccccc3n2)n1` [GW876019], for which the “%Inh” value in the experiment on BMPR1A is on record as 74%; in the experiment on BMPR1B, 0%; in the experiment on BMPR2 it was 14%; with BMX, 0%; with BRAF it was 0%; with BRK it was 9%. Besides, the “%Inh” value with BRSK1 was 18%; in the experiment with BRSK2, 0%; in the experiment on BTK it was 9%; with BUB1, 16%.

As for `O=C1NC(=O)C(N2CCc3ccccc32)=C1c1ccccc1Cl` [SB-373598], the “%Inh” value came out at 0% with BMPR1A; 8% in the experiment on BMPR1B; 100% with BMPR2; 29% in the experiment on BMX; 1% in the experiment with BRAF; 24% in the experiment on BRK. The “%Inh” value in the experiment with BRSK1 worked out at 12%; in the experiment on BRSK2, 9%; with BTK, 0%; with BUB1 it was 16%.
